# Results taken from PubChem BioAssay.
# Calls of active or inactive are those of the source.
# Experiments:
# [1] = E. coli DRC41 culture turbidity changes, primary screen, E. coli filamentation inducer project, strain DRC41, OD650, 48 h (AID 1152);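 note: E. coli MC1000 strain DRC41 lacking acrAB efflux pump and sulA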; settings: E. coli DRC41 (acrAB sulA), higher = more signal, called active from +8 up or from −8 down
# [2] = small-molecule binders of probe aLefty1, primary screen, biochemical, small-molecule microarray, 635/667 nm fluorescence (AID 1153); settings: higher = more signal;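 note: score merges spot fluorescence with signal-to-noise ratio from the scanned slide images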
# [3] = PSAC antagonists in infected red cells, primary screen, cell-based, P. falciparum Indochina, OD700, 1 h (AID 1154); settings: P. falciparum Indochina infected RBC osmotic lysis, higher = more signal, called active from +8 up or from −8 down
# [4] = PSAC antagonists in infected red cells, primary screen, cell-based, P. falciparum Indochina, OD700, 2 h (AID 1155);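 note: lysis reports solute entry through the parasite surface anion channel PSAC; channel blockers reduce lysis of infected cells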; settings: P. falciparum Indochina infected erythrocytes, osmotic lysis OD700; higher = more signal, called active from +8 up or from −8 down
# [5] = osmotic lysis modulators in infected erythrocytes, primary screen, PSAC antagonist project, cell-based, P. falciparum Indochina, OD700, 3 h (AID 1156); settings: higher = more signal, called active from +8 up or from −8 down
# [6] = PSAC antagonists in infected red cells, primary screen, cell-based, P. falciparum Indochina, OD700, 18 h (AID 1157); settings: P. falciparum Indochina infected erythrocytes, osmotic lysis OD700, 18 h; higher = more signal, called active from +8 up or from −8 down
# [7] = modulators of S6 phosphorylation in cells, primary screen, cell-based, A549, cytoblot, luminescence, serum-stimulated (AID 1158); settings: A549 phospho-S6 cytoblot, 5 h, higher = more signal;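 note: serum-stimulated A549 lung adenocarcinoma cells; signal is phosphorylated S6 detected by cytoblot immunostaining with HRP secondary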
# [8] = target: NADPH oxidase 2 (Homo sapiens) (UniProt P04839); experiment: NOX2-dependent H2O2 signal modulators, primary screen, NOX inhibitor project, cell-based, HEK293-NOX2, PMA-stimulated, Amplex Red fluorescence (AID 1159); settings: 45 min, higher = more signal, called active from +8 up or from −8 down; note: test concentration not given here
# NADPH oxidase 2 (Homo sapiens), sequence (P04839 whole entry, looked up): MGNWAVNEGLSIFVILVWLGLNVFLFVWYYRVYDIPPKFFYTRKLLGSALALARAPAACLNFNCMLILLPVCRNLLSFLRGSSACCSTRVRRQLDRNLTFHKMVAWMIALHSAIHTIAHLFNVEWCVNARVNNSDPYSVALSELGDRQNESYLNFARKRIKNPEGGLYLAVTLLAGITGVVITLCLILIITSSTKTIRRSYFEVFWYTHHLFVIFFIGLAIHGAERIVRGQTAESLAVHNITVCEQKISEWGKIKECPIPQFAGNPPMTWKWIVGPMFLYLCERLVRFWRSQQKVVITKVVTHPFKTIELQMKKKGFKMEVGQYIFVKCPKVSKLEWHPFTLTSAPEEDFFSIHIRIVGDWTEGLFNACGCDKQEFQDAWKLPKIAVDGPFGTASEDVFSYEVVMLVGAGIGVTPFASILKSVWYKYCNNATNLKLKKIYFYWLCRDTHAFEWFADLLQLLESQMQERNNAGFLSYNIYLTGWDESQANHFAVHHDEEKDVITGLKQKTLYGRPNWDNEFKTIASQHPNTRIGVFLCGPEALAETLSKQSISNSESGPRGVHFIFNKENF
# [9] = target: NADPH oxidase 4 (Homo sapiens) (UniProt Q9NPH5); experiment: NOX4-dependent H2O2 signal modulators, primary screen, NOX inhibitor project, cell-based, HEK293-NOX4, tetracycline-induced, Amplex Red fluorescence (AID 1160); settings: 45 min, higher = more signal, called active from +8 up or from −8 down
# NADPH oxidase 4 (Homo sapiens), sequence (Q9NPH5 whole entry, looked up): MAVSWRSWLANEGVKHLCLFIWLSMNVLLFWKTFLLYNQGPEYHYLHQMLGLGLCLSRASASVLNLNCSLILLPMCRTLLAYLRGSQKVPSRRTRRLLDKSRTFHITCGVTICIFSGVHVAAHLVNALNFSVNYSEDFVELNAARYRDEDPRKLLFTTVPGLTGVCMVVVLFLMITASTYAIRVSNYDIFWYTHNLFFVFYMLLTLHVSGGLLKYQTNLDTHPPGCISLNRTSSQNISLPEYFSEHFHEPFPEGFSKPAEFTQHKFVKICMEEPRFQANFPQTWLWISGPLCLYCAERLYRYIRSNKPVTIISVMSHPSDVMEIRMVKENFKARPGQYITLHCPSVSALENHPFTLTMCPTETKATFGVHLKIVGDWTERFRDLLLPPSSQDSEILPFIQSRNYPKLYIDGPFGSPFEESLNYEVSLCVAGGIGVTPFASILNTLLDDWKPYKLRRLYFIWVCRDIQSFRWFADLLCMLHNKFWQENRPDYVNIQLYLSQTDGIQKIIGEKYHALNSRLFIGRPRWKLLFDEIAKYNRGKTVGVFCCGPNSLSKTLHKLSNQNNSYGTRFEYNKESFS
# [10] = target: NADPH oxidase 5 (Homo sapiens) (UniProt Q96PH1); experiment: NOX5-dependent H2O2 signal modulators, primary screen, NOX inhibitor project, cell-based, HEK293-NOX5, Amplex Red fluorescence (AID 1161); settings: HEK293-NOX5, ionomycin, 45 min, higher = more signal
# NADPH oxidase 5 (Homo sapiens), sequence (Q96PH1 whole entry, looked up): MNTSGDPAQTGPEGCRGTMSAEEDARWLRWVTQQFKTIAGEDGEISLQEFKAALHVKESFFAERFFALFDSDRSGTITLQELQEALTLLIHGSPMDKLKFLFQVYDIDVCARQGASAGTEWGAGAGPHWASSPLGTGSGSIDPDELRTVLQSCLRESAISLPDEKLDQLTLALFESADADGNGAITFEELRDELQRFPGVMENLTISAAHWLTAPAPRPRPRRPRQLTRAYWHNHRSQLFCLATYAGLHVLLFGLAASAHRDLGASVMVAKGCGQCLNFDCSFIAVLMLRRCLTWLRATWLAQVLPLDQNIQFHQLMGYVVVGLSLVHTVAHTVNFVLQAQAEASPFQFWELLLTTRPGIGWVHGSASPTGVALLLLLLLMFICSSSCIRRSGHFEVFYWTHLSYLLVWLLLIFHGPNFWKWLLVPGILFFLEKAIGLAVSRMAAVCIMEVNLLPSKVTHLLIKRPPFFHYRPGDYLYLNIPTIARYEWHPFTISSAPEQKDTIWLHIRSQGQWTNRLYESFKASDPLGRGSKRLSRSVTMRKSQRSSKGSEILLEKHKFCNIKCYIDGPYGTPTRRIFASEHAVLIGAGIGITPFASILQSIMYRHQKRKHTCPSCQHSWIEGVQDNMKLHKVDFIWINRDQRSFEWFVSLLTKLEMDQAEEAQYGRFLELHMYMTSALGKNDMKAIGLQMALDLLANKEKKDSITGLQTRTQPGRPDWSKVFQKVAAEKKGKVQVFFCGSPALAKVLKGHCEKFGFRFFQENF
# [11] = A549 cell viability effects, profiling panel, calcein-AM fluorescence, 48 h, basal (AID 1162); settings: higher = more signal; note: test concentration not given here
# [12] = adipocyte viability effects, profiling panel, cell-based, 3T3-L1 adipocytes, calcein-AM fluorescence, 48 h, basal (AID 1163); settings: 3T3-L1 adipocytes viability, higher = more signal; note: test concentration not given here
# [13] = HepG2 cell viability effects, profiling panel, calcein-AM fluorescence, 48 h, basal (AID 1164); settings: higher = more signal; note: test concentration not given here
# [14] = MM1S cell viability effects, profiling panel, calcein-AM fluorescence, 48 h, basal (AID 1165); settings: higher = more signal;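 note: viability of MM1S multiple myeloma cells under basal unstimulated conditions; test concentration not given here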
# [15] = basal RPMI8226 viability, no added stimulus, profiling panel, cell-based, calcein-AM fluorescence, 48 h, PK04 Diversity Set (AID 1166); settings: RPMI8226 myeloma viability, higher = more signal;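 note: cells grown under basal conditions without added stimulus; test concentration not given here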
# [16] = basal HepG2 mitochondrial membrane potential changes, profiling panel, cell-based, JC-1 fluorescence, 24 h, 100 nL compound (AID 1167); settings: higher = more signal; note: test concentration not given here
# [17] = basal 3T3-L1 adipocyte mitochondrial potential changes, profiling panel, cell-based, JC-1 fluorescence, 3T3-L1 adipocytes, 24 h, 100 nL compound (AID 1168); settings: JC-1 mitochondrial fluorescence, higher = more signal, called active from +8 up or from −8 down; note: test concentration not given here
# [18] = basal RPMI8226 mitochondrial membrane potential changes, profiling panel, cell-based, JC-1 fluorescence, 24 h, 100 nL compound (AID 1169); settings: RPMI8226 myeloma, JC-1 mitochondrial potential fluorescence, higher = more signal; note: test concentration not given here
# [19] = basal MM1S mitochondrial membrane potential changes, profiling panel, cell-based, JC-1 fluorescence, 24 h, 100 nL compound (AID 1170); settings: higher = more signal; note: test concentration not given here
# [20] = A549 lung cancer cell viability effects, profiling panel, resazurin fluorescence, 24 h, PK04 Diversity Set (AID 1171); settings: higher = more signal, called active from +8 up or from −8 down; note: test concentration not given here
Compound,z-score [1],composite z-score [2],z-score [3],z-score [4],z-score [5],z-score [6],z-score [7],z-score [8],z-score [9],z-score [10],z-score [11],z-score [12],z-score [13],z-score [14],z-score [15],z-score [16],z-score [17],z-score [18],z-score [19],z-score [20]
CC(C)CN1CCc2nc(-c3ccccc3)c3c(c2CC1)CO[C@@H](C)C3,0.0991 (inactive),0.0981,0.82 (inactive),0.576 (inactive),0.923 (inactive),-0.142 (inactive),-0.528,1.47 (inactive),-0.0482 (inactive),-0.334,0.277,0.493,-0.0216,-2.48,-1.32,0.93,0.163 (inactive),0.0637,0.75,0.569 (inactive)
COc1ccc(-c2ccc3c(n2)CCCN3CC(O)CN2CCCc3nc(C)c(C)cc32)cc1 (stereo not given),0.125 (inactive),0.864,5.76 (inactive),0.894 (inactive),0.661 (inactive),0.0758 (inactive),-0.0509,1.05 (inactive),-0.305 (inactive),-1.35,-0.389,-0.943,0.151,0.676,-0.158,1.58,-0.205 (inactive),-0.108,-0.975,-0.542 (inactive)
COC(=O)CC=C[C@H](C)[C@@H](OCc1ccccc1Br)C(C)C,0.358 (inactive),-0.149,0.644 (inactive),0.673 (inactive),1.01 (inactive),0.589 (inactive),0.104,1.04 (inactive),0.478 (inactive),0.457,0.921,0.0901,1.34,0.426,0.736,0.744,0.319 (inactive),0.00667,-0.822,-0.307 (inactive)
CCOC(=O)C[C@H]1[C@H](OC(=O)c2ccc(C(=O)c3ccccc3)cc2)[C@@H](NC(=O)c2ccc(-c3ccccc3)cc2)c2cc(OCCCO)ccc2N1C(=O)c1ccc2ccccc2n1,2.25 (inactive),-0.118,5.21 (inactive),0.485 (inactive),0.464 (inactive),0.407 (inactive),0.756,-1.46 (inactive),0.424 (inactive),0.216,1.03,1.44,1.35,0.598,1.08,1.92,1.98 (inactive),0.611,-1.18,0.336 (inactive)
COC(=O)CC=C[C@H](C)[C@H](CO)NS(=O)(=O)c1ccc(C)cc1,-1.48 (inactive),-0.221,0.251 (inactive),-0.085 (inactive),-0.206 (inactive),-0.119 (inactive),-0.497,1.48 (inactive),0.227 (inactive),-0.484,-0.595,0.41,-0.392,0.165,0.364,-0.976,-0.0535 (inactive),-0.49,0.604,-0.711 (inactive)
COC(=O)[C@@]1(Cc2ccc(F)cc2)[C@@H]2C(=CC(=O)[C@H]2CC(=O)C(=O)N(C)C)CN1C(=O)c1ccccc1,-0.975 (inactive),0.589,3.38 (inactive),1.81 (inactive),-0.25 (inactive),1.45 (inactive),0.172,0.507 (inactive),1.3 (inactive),-0.494,-1.29,-1.34,0.201,-1.24,-2.67,2.62,0.441 (inactive),-0.817,-2.01,-1.73 (inactive)
COC(=O)C1=CCC(c2cccc(Cl)c2)O1 (stereo not given),-0.367 (inactive),-0.0111,11.4 (active),-0.39 (inactive),0.784 (inactive),-0.963 (inactive),0.61,-3.94 (inactive),-1.6 (inactive),-4.15,-0.787,-0.0098,-1.14,0.233,-0.783,-0.549,0.00619 (inactive),-0.757,-0.428,0.107 (inactive)
CN1C(=O)C2C=CC(C(O)c3ccc(I)cc3)N(NC(=O)OC(C)(C)C)C2C1=O (stereo not given),-1.55 (inactive),0.317,0.365 (inactive),0.214 (inactive),-0.43 (inactive),1 (inactive),-1.09,-1.01 (inactive),-0.982 (inactive),-0.411,-0.872,-0.692,-1.28,-0.0342,-0.297,-1.56,-0.474 (inactive),-0.698,0.804,-0.312 (inactive)
O=C1CCCC2OC12C(O)CCc1ccccc1 (stereo not given),0.508 (inactive),-0.541,-0.272 (inactive),-0.521 (inactive),-0.0749 (inactive),-0.169 (inactive),0.172,0.504 (inactive),-0.142 (inactive),0.0429,-0.202,-0.0344,-0.229,0.561,-0.908,0.287,0.279 (inactive),-0.278,0.353,-0.81 (inactive)
CCCC[C@@H](O)C1=C(C)C[C@H]2C(=O)N(Cc3ccccc3)C(=O)[C@H]2[C@H]1CO,0.969 (inactive),0.0736,2.44 (inactive),-0.252 (inactive),-0.347 (inactive),0.206 (inactive),0.431,-0.789 (inactive),0.358 (inactive),-0.0632,0.35,0.356,-0.0592,-0.0699,1.09,0.579,0.164 (inactive),-0.0812,-0.785,0.453 (inactive)
CCOC(=O)[C@H](CC(C)C)NC(=O)CCC1CC(OC(=O)NCCc2ccc(F)cc2)CC2(CCCC(COC(=O)NCc3ccccc3)O2)O1 (stereo not given in full),-1.06 (inactive),0.0536,3.44 (inactive),-1.22 (inactive),1.39 (inactive),-1.42 (inactive),1.78,-0.945 (inactive),-0.797 (inactive),-2.24,-0.138,0.0596,-3.35,-3.45,-3.81,-2.07,0.154 (inactive),-0.165,-1.45,0.29 (inactive)
C[C@@H]1CC[C@H]2C(=O)O[C@H](COc3ccc(C(C)(C)C)cc3)CN2[C@H]1c1ccc(Br)cc1,-0.425 (inactive),-0.279,0.813 (inactive),0.538 (inactive),-0.082 (inactive),0.343 (inactive),-0.53,0.0709 (inactive),-1.99 (inactive),0.568,1.29,0.0543,0.0624,-0.232,-0.0964,-1.12,-0.204 (inactive),-0.132,0.621,1.19 (inactive)
CC(C)=CCCC(C)=CCON=C1C[C@@H](O)[C@@H](O)[C@@H]2[C@@H]3C(=O)N(C[C@@H]4CCCO4)C(=O)[C@@H]3CC[C@@H]12,0.381 (inactive),0.0371,1.53 (inactive),0.767 (inactive),0.369 (inactive),0.549 (inactive),-0.622,0.752 (inactive),0.604 (inactive),0.0838,0.113,-0.833,-0.315,0.182,-0.0114,-1.31,0.729 (inactive),-0.495,-0.761,0.0805 (inactive)
O=C1C2=CC[C@H]3C(=O)N(Cc4ccc5c(c4)OCO5)C(=O)[C@H]3[C@H]2[C@H](O)[C@@H]2O[C@H]12,0.0561 (inactive),-0.0464,-1 (inactive),-0.507 (inactive),-0.906 (inactive),0.0094 (inactive),0.116,-0.382 (inactive),-0.111 (inactive),0.104,-0.227,0.447,0.162,0.351,-0.196,-0.275,0.00654 (inactive),-0.223,-0.398,-0.763 (inactive)
